# In PubChem BioAssay:
# Inconclusive results are not listed. Activity calls are given as the source filed them. Unless noted, cut-off not given; nearly all actives show AC50 up to about 27 µM.
# Test: growth inhibition of DIPG glioma cells, dose response, cell-based, SU-DIPG-XVII, MIPE5.0, CellTiter-Glo, qHTS (AID 1347060; cut-off not given, nearly all actives have AC50 up to about 26 µM;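 on AC50: cells exposed to compound for 48 hours before viability readout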)
# Conditions: SU-DIPG-XVII viability, CellTiter-Glo ATP luminescence
SMILES,outcome,AC50
CCOc1cc(CC(=O)N[C@@H](CC(C)C)c2ccccc2N2CCCCC2)ccc1C(=O)O,inactive,
CC(C)NCC(O)COc1ccc(CCOCC2CC2)cc1 (configuration not stated),inactive,
CCOC(=O)c1ncn2c1CN(C)C(=O)c1cc(F)ccc1-2,inactive,
CN1CCC(=C2c3ccccc3C=Cc3ccccc32)CC1,inactive,
Oc1ccc(C2CNCCc3c2cc(O)c(O)c3Cl)cc1 (configuration not stated),inactive,
CN1CCC(=C2c3ccccc3CC(=O)c3sccc32)CC1,inactive,
CCC1=C(C)CN(C(=O)NCCc2ccc(S(=O)(=O)NC(=O)NC3CCC(C)CC3)cc2)C1=O (configuration not stated),inactive,
Cn1nnc2c(C(N)=O)ncn2c1=O,inactive,
Nc1nc(N)nc(-c2cc(Cl)ccc2Cl)n1,inactive,
CCc1c2c(nc3ccc(OC(=O)N4CCC(N5CCCCC5)CC4)cc13)-c1cc3c(c(=O)n1C2)COC(=O)[C@]3(O)CC,,0.263 µM (active)
COc1ccc(C2CNC(=O)C2)cc1OC1CCCC1 (configuration not stated),inactive,
O=C(O)/C=C/c1ccc(Cn2ccnc2)cc1,inactive,
COc1ccc2nc(S(=O)Cc3ncc(C)c(OC)c3C)[nH]c2c1 (configuration not stated),inactive,
CCN1CCCC1CNC(=O)c1cc(S(=O)(=O)CC)c(N)cc1OC (configuration not stated),inactive,
O=C(NCCO[N+](=O)[O-])c1cccnc1,inactive,

# Test: growth inhibition of DIPG glioma cells, dose response, cell-based, SU-DIPG-XIII, MIPE4.0, CellTiter-Glo, qHTS (AID 1347061; cut-off not given, nearly all actives have AC50 up to about 37 µM;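 further: cells exposed to compound for 48 hours before readout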)
# Conditions: SU-DIPG-XIII viability, CellTiter-Glo ATP luminescence
SMILES,outcome,AC50
COc1ccccc1N1CCN(CC(O)COc2cccc3ccccc23)CC1 (configuration not stated),inactive,
CC(C)NCC(O)COc1ccc(CCOCC2CC2)cc1 (configuration not stated),inactive,
COc1cc2nc(N3CCN(C(=O)C4CCCO4)CC3)nc(N)c2cc1OC (configuration not stated),inactive,
CCOC(=O)c1ncn2c1CN(C)C(=O)c1cc(F)ccc1-2,inactive,
CC(C)NCC(O)COc1ccc(COCCOC(C)C)cc1 (configuration not stated),inactive,
CN1CCC(=C2c3ccccc3C=Cc3ccccc32)CC1,,23.5 µM (active)
Oc1ccc(C2CNCCc3c2cc(O)c(O)c3Cl)cc1 (configuration not stated),inactive,
CCC1=C(C)CN(C(=O)NCCc2ccc(S(=O)(=O)NC(=O)NC3CCC(C)CC3)cc2)C1=O (configuration not stated),inactive,
Cn1nnc2c(C(N)=O)ncn2c1=O,inactive,
Nc1nc(N)nc(-c2cc(Cl)ccc2Cl)n1,inactive,
O=C(O)/C=C/c1ccc(Cn2ccnc2)cc1,inactive,
CCN1CCCC1CNC(=O)c1cc(S(=O)(=O)CC)c(N)cc1OC (configuration not stated),inactive,
O=C(NCCO[N+](=O)[O-])c1cccnc1,inactive,
CNS(=O)(=O)Cc1ccc2[nH]cc(CCN(C)C)c2c1,inactive,

# Test: growth inhibition of DIPG glioma cells, dose response, cell-based, JHH-DIPG-1, MIPE4.0, CellTiter-Glo, qHTS (AID 1347062)
# Conditions: JHH-DIPG-1 viability, CellTiter-Glo ATP luminescence
row,SMILES,outcome
1,CCOc1cc(CC(=O)N[C@@H](CC(C)C)c2ccccc2N2CCCCC2)ccc1C(=O)O,inactive
2,COCCCC/C(=N\OCCN)c1ccc(C(F)(F)F)cc1,inactive
3,COc1ccccc1N1CCN(CC(O)COc2cccc3ccccc23)CC1 (configuration not stated),inactive
4,CC(C)NCC(O)COc1ccc(CCOCC2CC2)cc1 (configuration not stated),inactive
5,COc1cc2nc(N3CCN(C(=O)C4CCCO4)CC3)nc(N)c2cc1OC (configuration not stated),inactive
6,CC(C)NCC(O)COc1ccc(COCCOC(C)C)cc1 (configuration not stated),inactive
7,Oc1ccc(C2CNCCc3c2cc(O)c(O)c3Cl)cc1 (configuration not stated),inactive
8,CN1CCC(=C2c3ccccc3CC(=O)c3sccc32)CC1,inactive
9,CCC1=C(C)CN(C(=O)NCCc2ccc(S(=O)(=O)NC(=O)NC3CCC(C)CC3)cc2)C1=O (configuration not stated),inactive
10,Cn1nnc2c(C(N)=O)ncn2c1=O,inactive
11,COC(=O)C1=C(C)NC(C)=C(C(=O)OC(C)C)C1c1cccc2nonc12 (configuration not stated),inactive
12,Nc1nc(N)nc(-c2cc(Cl)ccc2Cl)n1,inactive
13,COc1ccc(C2CNC(=O)C2)cc1OC1CCCC1 (configuration not stated),inactive
14,O=C(O)/C=C/c1ccc(Cn2ccnc2)cc1,inactive
15,COc1ccc2nc(S(=O)Cc3ncc(C)c(OC)c3C)[nH]c2c1 (configuration not stated),inactive
16,CCN1CCCC1CNC(=O)c1cc(S(=O)(=O)CC)c(N)cc1OC (configuration not stated),inactive
17,CNS(=O)(=O)Cc1ccc2[nH]cc(CCN(C)C)c2c1,inactive

# Test: growth inhibition of DIPG glioma cells, dose response, cell-based, SU-DIPG-IV, MIPE4.0, CellTiter-Glo, qHTS (AID 1347063; cut-off not given, nearly all actives have AC50 up to about 30 µM;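 further: compound exposure lasted 48 hours before the viability readout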)
# Conditions: SU-DIPG-IV viability, CellTiter-Glo ATP luminescence
SMILES,outcome,AC50
CCOc1cc(CC(=O)N[C@@H](CC(C)C)c2ccccc2N2CCCCC2)ccc1C(=O)O,inactive,
COCCCC/C(=N\OCCN)c1ccc(C(F)(F)F)cc1,inactive,
CC(C)NCC(O)COc1ccc(CCOCC2CC2)cc1 (configuration not stated),inactive,
COc1cc2nc(N3CCN(C(=O)C4CCCO4)CC3)nc(N)c2cc1OC (configuration not stated),inactive,
CCOC(=O)c1ncn2c1CN(C)C(=O)c1cc(F)ccc1-2,inactive,
CC(C)NCC(O)COc1ccc(COCCOC(C)C)cc1 (configuration not stated),inactive,
CCC1=C(C)CN(C(=O)NCCc2ccc(S(=O)(=O)NC(=O)NC3CCC(C)CC3)cc2)C1=O (configuration not stated),inactive,
Cn1nnc2c(C(N)=O)ncn2c1=O,inactive,
COC(=O)C1=C(C)NC(C)=C(C(=O)OC(C)C)C1c1cccc2nonc12 (configuration not stated),inactive,
CCc1c2c(nc3ccc(OC(=O)N4CCC(N5CCCCC5)CC4)cc13)-c1cc3c(c(=O)n1C2)COC(=O)[C@]3(O)CC,,4.69 µM (active)
COc1ccc(C2CNC(=O)C2)cc1OC1CCCC1 (configuration not stated),inactive,
O=C(O)/C=C/c1ccc(Cn2ccnc2)cc1,inactive,
COc1ccc2nc(S(=O)Cc3ncc(C)c(OC)c3C)[nH]c2c1 (configuration not stated),inactive,
CCN1CCCC1CNC(=O)c1cc(S(=O)(=O)CC)c(N)cc1OC (configuration not stated),inactive,
O=C(NCCO[N+](=O)[O-])c1cccnc1,inactive,
CNS(=O)(=O)Cc1ccc2[nH]cc(CCN(C)C)c2c1,inactive,
